Several values for one entry are separate records, joined by “and”; a condition that tells them apart may be missing. Identical values can stand only once. The panel holds about 79,000 compounds, 15% with a hit somewhere; the sample as a whole holds those more often. Activity calls are given as the source filed them. Cut-off read from the data, not from the text of the source: active = growth inhibition above about 70%; inactive = the rest.
How the values were obtained:
[1] = NCI Yeast Anticancer Drug Screen. Data for the rad50 strain (AID 155);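 note: 0% = growth of vehicle-only cultures of the same strain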; conditions: S. cerevisiae rad50 strain growth inhibition; at 50.0 µM; hits give high values
Summary of the method: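 Genetically altered yeast (DNA repair pathway); compound treatment; growth inhibition vs vehicle ctrl.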

[2] = NCI Yeast Anticancer Drug Screen. Data for the mec2-1 strain (AID 157); conditions: S. cerevisiae mec2-1 strain, at 50.0 µM, hits give high values
Summary of the method: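 Vehicle-treated cultures served as reference for growth inhibition of compound-exposed mec2-1 yeast.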

[3] = NCI Yeast Anticancer Drug Screen. Data for the sgs1 mgt1 strain (AID 161);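 note: 0% = growth of cultures given vehicle only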; conditions: S. cerevisiae sgs1 mgt1 strain, at 50.0 µM, hits give high values
Summary of the method: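 Mutant yeast exposed to compound; growth scored against vehicle-only wells.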

[4] = NCI Yeast Anticancer Drug Screen. Data for the cln2 rad14 strain (AID 165);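 note: 0% = growth equal to vehicle treated cultures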; conditions: S. cerevisiae cln2 rad14 strain, at 50.0 µM, hits give high values
Summary of the method: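 Each compound was tested on cln2 rad14 yeast. Inhibition of growth was calculated against vehicle-exposed controls.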

[5] = NCI Yeast Anticancer Drug Screen. Data for the bub3 strain (AID 167); conditions: S. cerevisiae bub3 mutant strain, at 50.0 µM, hits give high values
Summary of the method: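 Yeast carrying a defined mutation is treated with each compound, and growth is compared with that of vehicle-exposed cells to give inhibition.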

[6] = NCI Yeast Anticancer Drug Screen. Data for the mlh1 rad18 strain (AID 175); conditions: S. cerevisiae mlh1 rad18 strain growth inhibition; at 50.0 µM; hits give high values
Summary of the method: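 Vehicle-treated cultures served as the reference for growth inhibition in a yeast strain carrying DNA damage repair alterations exposed to each compound.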

Measured: growth inhibition

C=Cc1cc(OC)c2c(c1)c(=O)oc1c2cc(OC)c2c(O)ccc(C3OC(C(C)O)C(O)C3O)c21 (centres undefined)
active: [1] 88% | [2] 91.7% | [3] 89.1% | [4] 90.2% | [5] 90% | [6] 89.3%

C(/COc1cccnc1)=N\NC1=NCCN1
inactive: [1] -12.2% | [2] -29.6% | [3] -44.8% | [4] 3.7% | [5] -21.9% | [6] -35.9%

C[C@H]1CC(=O)C[C@@H]2CC[C@@H]3[C@H](CC[C@]4(C)C(OC(=O)c5cccc6c(=O)c7ccccc7[nH]c56)CC[C@@H]34)[C@]21C (some centres undefined)
inactive: [1] 42.4% | [2] 22% | [3] 45.6% | [4] 41.9% | [5] 5.2% | [6] 40.9%

O=C(Cc1ccccc1)Nc1ccc(Cl)cc1C(=O)c1ccccc1
inactive: [1] 1.95% | [2] 44.2% | [3] 40.1% | [4] -18.3% | [5] 23.1% | [6] 36.7%

CCC1=C(CC2NCCc3cc(OC)c(OC)cc32)CC2c3ccccc3CCN2C1 (centres undefined)
inactive: [1] -16.8% | [2] -26.5% | [3] -42.7% | [4] -9.75% | [5] -22.8% | [6] -16.3%

CN1CCCC(OC(=O)C(c2ccccc2)C2(O)CCCC2)C1 (centres undefined)
inactive: [1] 30.6% | [2] -9.55% | [3] 27.1% | [4] -27.9% | [5] -1.85% | [6] 16.8%

O=C(C(Cl)Cl)N1CCCCC1
inactive: [1] -5.2% | [2] -0.3% | [3] -5.5% | [4] 4.65% | [5] 0% | [6] 39.9%

CCCCCCCCCCBr
inactive: [1] 30.4% | [2] 17.2% | [3] -12.4% | [4] 25.1% | [5] 17.1% | [6] -37.6%

NNc1c(C(N)=O)c2c(N)ncnc2n1C1OC(CO)C(O)C1O (centres undefined)
inactive: [1] -0.6% | [2] 37.8% | [3] 4.9% | [4] 10.5% | [5] 4.55% | [6] 19.9%

C#CC1(O)CCCCCC1
inactive: [1] 11.6% | [2] 3.45% | [3] -7.55% | [4] 8.55% | [5] 12.4% | [6] 6.8%

O=[N+]([O-])O.[Sm]
inactive: [1] 12.3% | [2] 3.95% | [3] 26.8% | [4] 17.1% | [5] 15.7% | [6] -18.4%

c1ccc2cc(C3NCCc4[nH]cnc43)ccc2c1 (centres undefined)
inactive: [1] 4.65% | [2] -7.6% | [3] -6.7% | [4] 2.85% | [5] -7.7% | [6] 29.8%

CC(=O)C1(c2ccccc2)CCNCC1
inactive: [1] -1% | [2] -13.1% | [3] 10.6% | [4] 11.9% | [5] -3.9% | [6] -3.35%

[N-]=[N+]=CC(=O)OCC(N)C(=O)O (centres undefined)
inactive: [1] 4.5% | [2] -12.8% | [3] -5.35% | [4] 14.1% | [5] -6.7% | [6] -0.6%

C[N+](C)(C)CCNP(=O)(Oc1ccccc1)c1ccccc1 (centres undefined)
inactive: [1] 4.15% | [2] 5.55% | [3] -22.5% | [4] 1.35% | [5] -1.55% | [6] 21.6%

CCCCCCCN1CCC(C(=O)CC)(c2cccc(O)c2)CC1
inactive: [1] 21.6% | [2] 21.4% | [3] 33.5% | [4] -2.75% | [5] 15.9% | [6] 30.6%

CCCCN(CCCC)CC(=O)c1ccc(Br)cc1
inactive: [1] 7.05% | [2] 2.5% | [3] 20.2% | [4] -24.4% | [5] 18% | [6] 27.6%

CCN(CCCl)c1ccc(NC(=O)c2cc(C(=O)NCCN(C)C)cc(C(=O)Nc3ccc(N(CC)CCCl)cc3)c2)cc1
inactive: [1] 35% | [2] -23.9% | [3] -15.8% | [4] 2.95% | [5] -1.4% | [6] 12.5%

O=C(C1C(c2ccccc2)N1C1CCCCC1)C1C(c2ccccc2)N1C1CCCCC1 (centres undefined)
inactive: [1] 6% | [2] 17.9% | [3] 10.6% | [4] -5.1% | [5] -10.5% | [6] 8.7%

NC(=O)OCCc1c2ccccc2nc2ccccc12
inactive: [1] 19.6% and 47.6% | [2] 3.75% and 51.5% | [3] 11.5% and 49.9% | [4] 2.6% and 42.4% | [5] 8.15% and 34.1% | [6] 16.1% and 64.5%

CC(C)=CC1C(C(=O)OCc2ccc(Cl)c(Cl)c2)C1(C)C (centres undefined)
inactive: [1] 4.25% | [2] -2.5% | [3] 8.9% | [4] 16.9% | [5] 8.9% | [6] 5.25%

CC1C(=O)OC2CC[N+]3([O-])CC=C(COC(=O)C(C)(O)C1(C)O)C23 (centres undefined)
inactive: [1] -0.6% | [2] -37.2% | [3] -14.7% | [4] -5.25% | [5] -9.25% | [6] -84.4%

C[C@]12C=CC(=O)C=C1CC[C@@H]1[C@@H]2C(=O)C[C@]2(C)C(=O)CC[C@@H]12
inactive: [1] -11.4% | [2] -19.1% | [3] 2.05% | [4] -1.85% | [5] -4.4% | [6] 4.95%

CN(N=O)c1ccc([N+](=O)[O-])cc1
inactive: [1] 26.2% | [2] 26.4% | [3] 15.8% | [4] 18.2% | [5] 24.4% | [6] 28.1%

COc1ccc(CCNC2CC3CCC2(C)C3(C)C)cc1OC (centres undefined)
inactive: [1] 15.6% | [2] 12.8% | [3] 11.5% | [4] -22.3% | [5] 8.75% | [6] 24.9%

O=C(O)c1ccccc1O.[Cu]
inactive: [1] -31.2% | [2] -32.5% | [3] -36.8% | [4] -3.85% | [5] -19.1% | [6] -8.65%

CN1C(=O)N(C)C(O)C(Cl)(Br)C1=O (centres undefined)
inactive: [1] -0.5% | [2] 2.5% | [3] 7.3% | [4] 26.2% | [5] 5.9% | [6] 12.7%

O.O.O=Cc1ccccc1O.O=Cc1ccccc1O.[Co]
active: [1] 98.2% | [2] 92.2% | [3] 97.8% | [4] 79.1% | [5] 92.5% | [6] 98.3%

NC(=O)C(Cl)(Cl)CCl
inactive: [1] 14.7% | [2] -34.5% | [3] -12.4% | [4] 1.5% | [5] -2.5% | [6] 6.65%

O=C(Nc1ccccc1)C(Cl)(Cl)Cl
inactive: [1] -10.1% | [2] -25.8% | [3] 11.1% | [4] -10.2% | [5] -9.8% | [6] 19.8%

COc1ccc(Cc2nccc3cc(OC)c(OC)cc23)cc1OC
inactive: [1] -4.15% and -16.3% | [2] -19.4% and -28% | [3] -6.9% and 11.4% | [4] -2.9% and -11.6% | [5] -11.7% and -7.9% | [6] -21.1% and -29.4%

C(=Nc1ccccc1)C1CCCC[N-]1.C(=Nc1ccccc1)C1CCCC[N-]1.[Cu+2].[O-][Cl+3]([O-])([O-])O (centres undefined)
inactive: [3] 65%
active: [1] 90.5% | [2] 83.6% | [4] 92.5% | [5] 74.2% | [6] 88%

O=[N+]([O-])c1ccc2c(c1)Oc1cccnc1[Se]2
inactive: [1] 16.1% | [2] 8.6% | [3] 20.9% | [4] 8.25% | [5] -11.5% | [6] 38.8%

CNC(=O)Oc1cc(OC)ccc1C(=O)c1ccccc1
inactive: [1] 2.45% | [2] 6.85% | [3] 32.6% | [4] -21.6% | [5] 5.35% | [6] 47%

Cc1csc(CP(=O)(OC(C)C)OC(C)C)n1
inactive: [1] -22.6% | [2] -47% | [3] -21.6% | [4] -13.2% | [5] 3.35% | [6] -5.8%

COc1cc2c(cc1OC)C13CCN4CC5=CCOC6CC(=O)N2C1C6C5CC43 (centres undefined)
inactive: [1] -13% and 7.35% | [2] -43.9% and -36.3% | [3] -20.9% | [4] 4% | [5] -8.6% | [6] -0.6% and -1.65%

O=NNc1ccc2ccccc2n1
inactive: [1] -17.1% | [2] 23.5% | [3] -2% | [4] 14.6% | [5] 3.2% | [6] -6.95%

CCOC(=O)C(=O)CC(=O)[C@H]1CC[C@H]2[C@@H]3CC[C@@H]4C[C@H](O)CC[C@]4(C)[C@H]3C(=O)C[C@]12C
inactive: [1] 30.6% | [2] 15.3% | [3] 40.8% | [4] 37.5% | [5] -3.8% | [6] 34.7%

Cc1cc(C)cc(C(O)(C(=O)O)c2ccccc2)c1 (centres undefined)
inactive: [1] -0.75% | [2] -5.35% | [3] -5.45% | [4] 5.55% | [5] -5.9% | [6] -4.9%

c1ccc([C@H]2N[C@@H]2c2ccccn2)cc1
inactive: [1] 22.6% | [2] 32.5% | [3] 32.5% | [4] -4.35% | [5] 19.5% | [6] 13.2%

CCC[As](=O)(O)CC(C)C
inactive: [1] 3.2% | [2] -2.8% | [3] -4.9% | [4] 13.2% | [5] -0.4% | [6] -3.75%

CC(C)c1cccc(OC(=O)N(C)C=O)c1
inactive: [1] -8.1% | [2] 12.7% | [3] -12.8% | [4] -46.4% | [5] -21.4% | [6] -1.5%

CC1CC2OC(=O)C(CN3CC3)C2CC2(C)C(O)CC(O)C12 (centres undefined)
inactive: [1] 32.2% | [2] 30.3% | [3] 32.5% | [4] -4.1% | [5] 10.3% | [6] 26.1%

CC12CCC(O)CC1CCC1C2CCC2(C)C(c3ccc(=O)oc3)CC3OC312 (centres undefined)
inactive: [1] 35.5% | [2] 31.5% | [3] 66.5% | [4] 48.5% | [5] 48.6% | [6] 60.9%

From PubChem BioAssay (NCI)
